PubChem BioAssay AID1347131 (National Center for Advancing Translational Sciences (NCATS), 2019)
Screen size: about 410,000 compounds; about 2,000 (0.49%) were called active. Entries that show only a call come without a potency. About 8% were inconclusive and are not listed. Calls follow the shape of the full dose curve; tested in HEK293 reporter line. This excerpt belongs to a sample that is enriched for actives.

test: qHTS Assay for Foot and Mouth Disease Virus Antivirals: Primary Screen against the MLPCN compound library; conditions: FMDV antiviral cell-based qHTS; series mostly up to 57.9 µM; also: nearly all actives have a fitted effect of over 55% in size
Potency is read from the fitted curve at half-maximal effect.

Row | Structure (SMILES) | Potency
1 | Cc1ccc(Cl)cc1NC(=O)c1cc2ccccc2cc1O | inactive
2 | CO/N=C\c1cc(C(=O)c2ccc(Cl)cc2Cl)cn1C | inactive
3 | O=C(Nc1ccc(N2CCN(c3ccc(C(F)(F)F)cn3)CC2)nc1)c1cccs1 | inactive
4 | CC(OC(=O)/C=C/c1ccco1)C(=O)NC1CCCCC1C (centres undefined) | inactive
5 | Cc1[nH]n(-c2ccc(F)cc2)c(=O)c1/C=N/c1sc2c(c1C#N)CCCC2 | inactive
6 | O=C(c1ccc(=O)n(Cc2ccccc2)n1)N1CCN(C/C=C/c2ccccc2)CC1 | 15.8 µM (active)
7 | COc1ccc(-c2cc(C(F)(F)F)nc(N3CCN(C)CC3)n2)cc1OC | inactive
8 | CC1=C/C(=C(/c2cc(C)c(O)c(Br)c2)c2ccccc2S(=O)(=O)O)C=C(Br)C1=O | 17.8 µM (active)
9 | COCCn1c(C)cc(C(=O)COC(=O)c2ccc[nH]c2=O)c1C | inactive
10 | c1csc(Cn2nnnc2CN2CCN(c3nc4ccccc4s3)CC2)c1 | 17.8 µM (active)
11 | Cc1cc(O)ccc1Nc1nc(-c2cccs2)cs1 | 20 µM (active)
12 | COc1ccc(C(=O)NCC(=O)N2CC=C(c3ccccc3)CC2)cc1OC | inactive
13 | COc1ccccc1CC1(C)C(=O)Nc2ccc(OC(F)(F)F)cc21 (centres undefined) | inactive
14 | CCn1c(N2CCC(C)CC2)nc2c1c(=O)n(C)c(=O)n2C | inactive
15 | CS(=O)(=O)c1ccc(C(=O)Nc2cccc(-c3nc4ccccc4[nH]3)c2)cc1 | inactive
16 | COc1ccc2[nH]cc(CCNc3ncncc3-c3ccoc3)c2c1 | 22.4 µM (active)
17 | CN(C)c1cccc(F)c1C(=O)NC(=O)Nc1ccc(Cl)cc1 | inactive
18 | Cc1ccc(C2=Nc3ccccc3NC(c3ccncc3)=N2)cc1 | inactive
19 | CC(C)(C)c1ccc(C(=O)O/N=C(\N)c2ccccn2)cc1 | inactive
20 | COc1ccc(CCNc2nc(-c3ccc(OC)c(OC)c3)cc(C(F)(F)F)n2)cc1OC | inactive
21 | Cc1cc(C)cc(-n2c(SCC(=O)Nc3cccc(F)c3)nc3c([nH]c4ccccc43)c2=O)c1 | inactive
22 | COC(=O)c1c(C)oc(C)c1S(=O)(=O)NCC1CC1 | inactive
23 | COc1cc(NC(=O)N2CCC3(CC2)Nc2ccccc2-n2cccc23)cc(OC)c1OC | inactive
24 | Cn1c(=O)[nH]c(=O)c2c1nc(N1CCCCC1)n2CC(O)COc1ccc([N+](=O)[O-])cc1 (centres undefined) | 10 µM (active)
25 | O=C(Nc1nc2ccccc2[nH]1)c1ccc(Cl)cc1 | 12.6 µM (active)

Row | Structure (SMILES) | Potency
26 | O=C1CN=C(c2ccc(Br)cc2)c2c(sc3c2CCCC3)N1CCN1CCCCC1 | inactive
27 | COc1ccccc1N=C1SCC(=O)N1c1ccccc1OC | inactive
28 | O=C(CCS(=O)(=O)c1ccc(Br)cc1)N1CCN(c2ccccc2F)CC1 | inactive
29 | Cc1ccc(N/C=C/C(=O)c2ccccc2)cc1C | 7.94 µM (active)
30 | Cc1ccc(OC(=O)Cn2c(C(F)(F)F)nc3ccccc32)cc1 | inactive
31 | COc1cccc(C(=O)Nc2cccc(-c3nnc(-c4ccccc4)o3)c2)c1 | inactive
32 | OC[C@@H]1CN(Cc2ccc(Cl)cc2)C[C@H](n2cnc3c(NC4CCCC4)ncnc32)O1 | inactive
33 | COC(=O)c1[nH]c2ccccc2c1NC(=O)CN1CCN(c2cccc(OC)c2)C(C)C1 (centres undefined) | 28.2 µM (active)
34 | COc1ccccc1C(CNC(=O)c1ccc(OCc2c(C)noc2C)cc1)N1CCCC1 (centres undefined) | inactive
35 | CC(=O)NNC(=S)NC(=O)C(c1ccccc1)c1ccccc1 | inactive
36 | CC(=O)N1CC=C2C(C#N)=C(N)C(C#N)(C#N)C(CCc3ccccc3)C2C1 (centres undefined) | inactive
37 | COc1ccc(OC)c(S(=O)(=O)Nc2ccc(F)cc2)c1 | inactive
38 | Cc1nn2c(=O)cc(COC(=O)c3ccc(C(C)(C)C)cc3)nc2s1 | inactive
39 | Fc1cccc(/C=N/Nc2ccc3ccccc3n2)c1 | 12.6 µM (active)
40 | CCCn1c(NC(=O)CCNC(=O)c2ccccc2Cl)nc2ccccc21 | inactive
41 | CCNc1nc2c(c(=O)n(Cc3ccccc3)c(=O)n2C)n1Cc1ccccc1 | inactive
42 | Cc1cccc(C(=O)O/N=C(\N)c2ccccn2)c1 | 8.91 µM (active)
43 | COCC(=O)N1CCC2(CC1)CCN(c1ccc(-c3ccccc3)cc1)CC2 | inactive
44 | CC1=CN2C(=N)/C(=C/c3ccco3)C(=O)N=C2S1 | 12.6 µM (active)
45 | Cc1cccc(C)c1-n1nnnc1C(c1ccnc2ccccc12)N(CCN(C)C)Cc1ccccc1 (centres undefined) | inactive
46 | CCOc1ccc2nc(NS(=O)(=O)c3ccc(NC(C)=O)cc3)sc2c1 | inactive
47 | COc1cccc(CNC(=O)c2cccc(S(=O)(=O)N3CCN(c4ccc(F)cc4)CC3)c2)c1 | inactive
48 | COc1ccc(-c2nc(NC(=O)c3[nH]c(C)c(C(C)=O)c3C)sc2C)cc1 | 28.2 µM (active)
49 | N=c1oc2ccccc2cc1C(=O)Nc1ccccc1 | 11.2 µM (active)
50 | Cc1nn(C(C)C)c(C)c1CN1CCCC(C(=O)c2cccc(OC(C)C)c2)C1 (centres undefined) | inactive

Row | Structure (SMILES) | Potency
51 | C=CCn1c(SCc2nc3c(c(=O)[nH]c(=O)n3CCCC)n2CCC)nnc1-c1ccccc1 | inactive
52 | COc1ccc(Nc2ccc(N3C(=O)CC(C)C3=O)cc2[N+](=O)[O-])cn1 (centres undefined) | inactive
53 | Cc1ccc(N(Cc2cc(=O)[nH]c3ccccc23)C(=O)CCl)cc1 | 20 µM (active)
54 | CCOc1ccc(C(=O)Nc2ccc3nc(SCC(=O)N(C)c4ccccc4)sc3c2)cc1 | inactive
55 | Cn1c(=O)[nH]c(=O)c2c1nc(N1CCCCC1)n2CCOc1ccccc1 | inactive
56 | O=C(Nc1ccc2nc(SCCOc3ccccc3)sc2c1)c1ccc2c(c1)OCO2 | inactive
57 | CN(C)c1ccc(/C=C/c2ccc3ccccc3n2)cc1 | inactive
58 | CC(=O)c1sc(NC(=O)C2COc3ccccc3O2)nc1C (centres undefined) | 11.2 µM (active)
59 | Brc1ccc([C@H]2C=C[C@H]3CCCN4CC[C@H]2[C@@H]3[C@]42CO2)cc1 | inactive
60 | COC(OC)C12c3ccccc3C(c3ccccc31)C1C(=O)N(c3cccnc3)C(=O)C12 (centres undefined) | inactive
61 | COC(CNC(=O)C1CCN(S(=O)(=O)c2cccc3nsnc23)CC1)OC | inactive
62 | O=C(Nc1ccc2c(c1)OCO2)c1cc(-c2ccc(Br)cc2)on1 | inactive
63 | Cc1cc(OCCOc2cccc3cccnc23)cc(C)c1Cl | inactive
64 | COc1ccc(-c2noc(C3CC(=O)N(c4cc(C)cc(C)c4)C3)n2)cc1 (centres undefined) | inactive
65 | COC(=O)C1=C(C)N(c2cccc3ccccc23)C(=O)C1 | inactive
66 | COC(OC)c1ccnc(-c2ccc(OC(=O)c3ccc(F)cc3)cc2)n1 | inactive
67 | CCCNS(=O)(=O)c1cc(Br)cc2c1N(C(=O)CC)CC2 | inactive
68 | O=S(=O)(N/N=C\c1cccc(F)c1)c1ccccc1 | inactive
69 | CC(=O)c1ccc(NC(=O)c2noc3c2CCC3)cc1 | 20 µM (active)
70 | O=C(CCCc1nc2ccccc2s1)N1CCN(S(=O)(=O)c2cccs2)CC1 | 25.1 µM (active)
71 | CCOc1ccccc1CNC(=O)CSc1n[nH]c(-c2ccccc2)n1 | inactive
72 | CC(=O)c1ccc(NC(=O)c2cc(S(=O)(=O)N3CCOCC3)ccc2C)cc1 | inactive
73 | COc1ccccc1C(=O)Nc1ccc(C(=O)c2ccccc2)cc1 | inactive
74 | Cn1c(=O)cc(SCC(=O)N2CCN(c3ccccc3)CC2)c2ccccc21 | inactive
75 | CCOc1ccc(-c2nnc(NC(=O)COc3ccccc3F)o2)cc1 | inactive

Row | Structure (SMILES) | Potency
76 | CCC(Sc1nc(C)cc(C)n1)C(=O)O (centres undefined) | inactive
77 | COc1cccc(C(=O)Nc2cccc(OCc3cc(=O)n4cccc(C)c4n3)c2)c1 | inactive
78 | CCOC(=O)c1ccc[n+](C(C)C(=O)c2ccc(-c3ccccc3)cc2)c1 (centres undefined) | inactive
79 | CCOC(=O)C1=C(C)Nc2ccccc2N=C1NC(=O)c1oc2ccccc2c1COC | inactive
80 | Cn1c(=O)c2c(SCC(=O)N3CCN(c4ccccc4)CC3)nc(C3CC3)nc2n(C)c1=O | inactive
81 | CCN(CC)S(=O)(=O)c1cc(-c2nnc(Nc3ccc(OC)c(C(N)=O)c3)c3ccccc23)ccc1C | inactive
82 | O=C(CCCCCn1c(=O)[nH]c2ccccc2c1=O)N1CCN(Cc2ccc3c(c2)OCO3)CC1 | 20 µM (active)
83 | COc1ccc(CCN(C)C(=O)c2cc(S(=O)(=O)N3CCCCC3)ccc2Cl)cc1OC | inactive
84 | CCCCn1nc2cc(C(=O)NCC34CC5CC(CC(C5)C3)C4)ccc2c1OC | inactive
85 | Cc1ccc(-c2nc(C)c(C(=O)O)s2)cc1 | 25.1 µM (active)
86 | CC(C)(C)c1ccc(C(=O)Nc2nnc(SCC(=O)NCC3CCCO3)s2)cc1 (centres undefined) | 14.1 µM (active)
87 | Cc1cc(=S)nc(-c2ccccn2)[nH]1 | inactive
88 | O=C(OC1C2CCC1C1CN(CCc3ccccc3)CC12)c1ccccc1 (centres undefined) | inactive
89 | CC(=O)N1CCc2cc(S(=O)(=O)CCC(=O)N3CCN(c4cc(C)ccc4C)CC3)ccc21 | inactive
90 | CCOCCc1nnc(NC(=O)CS(=O)(=O)Cc2ccccc2)s1 | inactive
91 | CSc1nc2ccccc2n1C(=O)NC1CCCCC1 | inactive
92 | Cc1nc2c(-c3ccc(F)cc3)c(C)nn2c(C)c1CCC(=O)Nc1ccccc1 | inactive
93 | CCc1nc(SCc2cccnc2)c2c(=O)n(C)c(=O)n(C)c2n1 | inactive
94 | Cc1cccc(C(=O)O)c1NC(=O)c1ccc(F)cc1 | inactive
95 | CC(=O)N(Cc1cc2cc(C)ccc2[nH]c1=O)c1cccc(C)c1C | inactive
96 | Cn1c(=O)[nH]c(=O)c2c1nc(NCc1ccccc1)n2CCCc1ccccc1 | inactive
97 | CN(C)S(=O)(=O)N1CCC(Oc2cccc(C(=O)NCCC3=CCCCC3)c2)CC1 | inactive
98 | FC(F)C(F)(F)Oc1cccc(Nc2nccn3c(-c4ccc5ccccc5c4)cnc23)c1 | inactive
99 | C=CCOc1ccc(/C=C2/C(=O)ON=C2C)cc1OCC | 31.6 µM (active)
